# Screening data deposited in PubChem BioAssay by several laboratories.
# FBA Mtb inh – inhibits M. tuberculosis FBA enzyme; purified M. tuberculosis FBA, fluorescence read-out; inhibition, % at 1 µM; 2.3% of 360,000 active; in the data active = inhibition above about 27%;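 also: 0% = vehicle and 100% = reference inhibitor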
# Target sequence (P9WQA3 whole entry, looked up): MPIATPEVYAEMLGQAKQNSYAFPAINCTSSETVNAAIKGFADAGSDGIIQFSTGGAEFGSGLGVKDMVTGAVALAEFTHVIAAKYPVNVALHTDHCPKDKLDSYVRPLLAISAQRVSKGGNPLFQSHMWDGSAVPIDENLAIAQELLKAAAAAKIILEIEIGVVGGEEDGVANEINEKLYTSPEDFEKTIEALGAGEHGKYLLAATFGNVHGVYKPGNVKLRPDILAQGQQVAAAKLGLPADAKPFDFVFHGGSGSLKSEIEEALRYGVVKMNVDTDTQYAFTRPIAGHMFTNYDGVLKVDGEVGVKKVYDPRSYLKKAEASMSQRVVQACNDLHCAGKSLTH
# DUSP3 inh – blocks human VHR1 dual specificity phosphatase | 0.52% of 290,000 active | P51452 | recombinant VHR phosphatase, pNPP absorbance | inhibition, % at 13.3 µM; in the data active = inhibition above about 50%
# Target sequence (P51452 whole entry, looked up): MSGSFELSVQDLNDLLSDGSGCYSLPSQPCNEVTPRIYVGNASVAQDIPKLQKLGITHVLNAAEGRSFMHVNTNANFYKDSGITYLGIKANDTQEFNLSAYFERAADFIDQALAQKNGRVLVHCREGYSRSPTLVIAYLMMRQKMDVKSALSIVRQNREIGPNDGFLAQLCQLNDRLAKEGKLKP
# SARS 3CLpro inh – SARS-CoV 3CLpro protease inhibition. AID 1706. P0C6X7. recombinant SARS-CoV 3CLpro, quenched FRET peptide cleavage. inhibition, % at 6 µM. 0.14% of 290,000 active; in the data active = inhibition above about 12%
# RecA splice inh – Mtb RecA intein splicing inhibition. inhibition, % (no concentration beside the values). cell-free RecA intein splicing, fluorescence. 0.75% of 290,000 active. P9WHJ3. AID 2221; in the data active = inhibition above about 30%;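 also: 0% = vehicle wells and 100% = reference inhibitor control wells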
# CCHFV vOTU inh – CCHFV vOTU protease inhibition | Pep-AMC fluorescence | inhibition, % at 11.5 µM | 0.55% of 370,000 active; also: 0% = vehicle wells with enzyme and 100% = no enzyme wells
# GDH-TPI counter – counter-screen for M. tuberculosis FBA inhibitors: GDH-TPI coupled enzymes. 1.2% of 360,000 active. GDH-TPI coupled enzyme counterscreen, NADH absorbance. AID 588335. inhibition, % at 4.8 µM;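 also: 0% = DMSO wells and 100% = wells lacking the enzyme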
# The depositor's hits bear a star; nt = not tested or not shown; + = active, no number. Sampled rows, rich in hits. Any-hit rate of the full collection: about 4.7%. Rule as the data show it, unless noted: active = inhibition above about 30%; inactive = the rest.
SMILES,FBA Mtb inh,DUSP3 inh,SARS 3CLpro inh,RecA splice inh,CCHFV vOTU inh,GDH-TPI counter
O=C(/C=C/c1ccccc1)Nc1ccc(NC(=O)c2cccs2)cc1,-3,29,-3,3,14,35*
COc1ccc(-c2cc(C(=O)N3CCCCCC3)c3ccccc3n2)cc1,150*,nt,nt,nt,-145,15
CCOC(=O)c1[nH]c2ccccc2c1NC(=O)NC(C)C,4,9,-1,-1,-2,16
NC(=O)CCC(NC(=O)OCc1ccccc1)C(=O)OCC(=O)c1ccccc1 (stereo unspecified),0,nt,nt,nt,-5,3
COc1cccc(CNC(=O)[C@H]2CCCN2C(=O)[C@H]2CCCN2S(=O)(=O)c2cccc(C)c2)c1,nt,nt,nt,nt,-5,nt
CN(C)c1ccc(C(=O)Nc2nnc(-c3ccc(Cl)cc3)o2)cc1,5,11,2,-5,6,35*
Oc1c(Cl)cc(Cl)cc1C=Nc1ccc(N2CCOCC2)cc1,1,60*,1,7,-9,-3
CCN(CC(=O)NCCCN1CCOCC1)S(=O)(=O)c1ccc(Cl)cc1,0,7,-6,3,-10,4
CCCCNC(=O)C[C@H]1C[C@@]2(C(=O)OC)C(=C[C@H](C(C)(C)C)O[C@@H]2C)N(CCc2ccc(OC)c(OC)c2)C1=O,nt,nt,nt,nt,10,nt
Cc1cc(NC(=O)C(Cl)Cl)cc2c1OCO2,-1,nt,nt,nt,-13,-2
COc1ccccc1C(=O)NC(=O)COC(=O)CN1C(=O)NC(C)(C)C1=O,2,nt,nt,2,-6,8
O=C(OCc1ccc(F)cc1)c1ccc2c(c1)-c1ccccc1C2=O,-3,24,1,-2,-2,-7
CCOC(=O)CC[C@H]1CC[C@]2(CCCN(C(=O)c3ccccc3)C2)O1,nt,nt,nt,nt,1,nt
CSc1ccc(/C=N/Nc2nc(C)cc(C)n2)cc1,-6,7,-4,-2,16,33*
CC(=O)NC(NC(C)=O)c1ccc(N(C)C)cc1,-2,22,0,-2,9,47*
O=c1nc2n(Cc3ccccc3)c3ccccc3cc-2c(=O)[nH]1,nt,-4,1,-3,-43,nt
COc1ccccc1/C=N/NC(=O)c1ccc(-c2ccccc2)cc1,-2,7,3,-1,10,4
COC(=O)C1=NN(C(=O)c2cccc(Br)c2)C(O)(c2ccc(Cl)cc2)C1 (stereo unspecified),-10,-1,6,37*,16,7
Cc1cc(N)ccc1-n1nc2ccccc2n1,2,nt,nt,4,0,17
Cc1[nH]c2ccccc2c1C(=O)c1c(N)[nH]c(C(=O)c2ccc(Br)cc2)c1-c1ccc(Br)cc1,nt,nt,nt,nt,1,nt
Cc1ccc2c(c1)C(CS(=O)(=O)NCC(C)C)NC2 (stereo unspecified),nt,nt,nt,nt,1,nt
CC(=O)Nc1c(Br)cc2c(c1Br)C(=O)c1ccccc1-2,-4,nt,nt,nt,7,1
CN(C)C(=O)c1cccc(-c2ccc3nncn3c2)c1,-2,nt,nt,nt,-2,14
COc1ccc(/C=N/NC(=O)c2ccc(NC(=O)c3cccc([N+](=O)[O-])c3)cc2)c(C(=O)O)c1OC,2,21,6,-3,24,31*
O=C(NC(=C(Cl)Cl)S(=O)(=O)c1ccc(Cl)cc1)c1ccccc1,-2,-4,4,30*,16,-1
SMILES,FBA Mtb inh,DUSP3 inh,SARS 3CLpro inh,RecA splice inh,CCHFV vOTU inh,GDH-TPI counter
CCN(CC)c1ccc(S(=O)(=O)N2CCOCC2)cc1NC(=O)CSc1nncn1C,0,nt,nt,nt,35*,-2
O=C(CN1C(=O)S/C(=C\c2ccccc2Cl)C1=O)NCCCn1ccnc1,3,-4,3,5,-10,35*
Cc1cc(=O)c2c(N(C)C)cccc2[nH]1,+,nt,nt,nt,-322,15
Cc1cccc(OCC(=O)Oc2ccc(Cl)cc2)c1,2,nt,nt,34*,-12,3
CCc1nc(N2CCN(C(=O)c3ccco3)CC2)c2oc3ccccc3c2n1,0,52*,0,5,1,4
CSc1ccc(/C=N/NC(=O)c2sccc2C)cc1,-2,3,3,-3,7,45*
O=S(=O)(c1ccc(Br)cc1Cl)N1CCN(CCO)CC1,2,17,2,nt,1,0
O=C(NCCOc1ccc(F)cc1)C1CCC(=O)N(CCc2ccccn2)C1 (stereo unspecified),0,57*,-5,1,-7,6
COc1ccc(-c2ccc(OC)c([C@H]3[C@@H]4C=CCC[C@@]4(C)C(=O)N3Cc3ccccc3)c2)cc1OC,-3,4,nt,9,17,14
CC(=O)Oc1cc2oc(=O)c3c(c2cc1Cl)CCC3,+,19,-1,nt,-340,8
O=C1c2c(O)cc(O)cc2O[C@@]12c1c(cc(O)c3c1O[C@H](c1ccc(O)cc1)[C@@H](O)C3)O[C@@H]2c1ccc(O)cc1,6,12,1,-3,3,36*
Cc1ccc(C(=O)/C=C2/NC(=O)CS2)cc1,-2,16,-5,-4,8,31*
COC(=O)c1cc(COc2ccc3c4c(c(=O)oc3c2)CCCC4)c(C)o1,19,-10,1,-4,-25,12
CC(=O)c1ccc(NC(=O)c2ccc3nc(-c4ccco4)c(-c4ccco4)nc3c2)cc1,-2,111,-1,13,nt,23
COc1ccccc1/C=C/c1nc(S(=O)(=O)c2ccccc2)c(N(C)C)o1,6,13,2,0,7,17
Cc1ccc(C2CC(c3ccccc3)=NN2c2ccc(S(N)(=O)=O)cc2)cc1 (stereo unspecified),+,nt,nt,nt,-160,-2
O=c1cc(-c2ccc(O)cc2)oc2c(O)c(O)c(O)c(O)c12,5,40,-2,nt,11,37*
COc1ccc(-c2nc3cc(C)ccn3c2NCC2CCCO2)cc1OC (stereo unspecified),4,nt,-8,-15,4,0
Cc1cc(C(=O)CCC(=O)N(C)CC2COc3ccccc3O2)c(C)s1 (stereo unspecified),5,nt,nt,nt,-4,5
Cc1ccc(NC(=O)C2(C)CCN2Cc2cccc3c2OCO3)cc1O (stereo unspecified),4,nt,nt,nt,-4,12
NS(=O)(=O)c1ccc(N2N=C(c3ccccc3)CC2c2ccccc2Cl)cc1 (stereo unspecified),188*,nt,nt,nt,-167,25
CCOC(=O)c1cc2c(=O)n3ccccc3nc2n(Cc2ccco2)c1=NC(=O)c1ccccc1OCC,173*,20,-3,-96,-84,10
O=C(/C=C/c1cccc(O)c1)c1ccc(N2CCOCC2)cc1,-2,21,-2,4,11,43*
c1ccc(NN=C2c3ccccc3-c3ccccc32)cc1,-4,nt,nt,nt,-7,9
